High-throughput results: PubChem, several laboratories
Rows were chosen to be rich in hits. Some 5% of all compounds tested hit in one or more screens of this group.
CHT inh – inhibits the human high affinity choline transporter; CHT-expressing cells, membrane potential dye, choline response; hits give low values; Q9GZV3; AID 488975; hit rate 0.86% among 310,000; B-score at 10 µM;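 active = B-score over 3 SD under the library average, and starting fluorescence ratio not unusually high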;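 also: choline stimulus applied at its EC90 after an EC20 pre-addition; B-score computed on integrated fluorescence ratio after choline addition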
CHT PAM – allosteric activators of human choline transporter CHT | Q9GZV3 | CHT-expressing cells, membrane potential dye, choline EC20; hits give high values; LV-AA mutant CHT in HEK293 cells | B-score at 10 µM | hit rate 0.49% among 310,000;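 active = initial fluorescence not abnormally high and integrated response B-score, plate-corrected, over 3 SD above library mean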
PREPL inh – inhibits the human prolyl oligopeptidase-like enzyme. hit rate 0.68% among 320,000. inhibition, % at 5.96 µM. recombinant PREPL, fluorescence polarization activity-based probe. Q4J6C6; in the data active = inhibition above about 43%;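 also: 0% = enzyme with DMSO and 100% = wells lacking enzyme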
Target sequence (Q4J6C6 whole entry, looked up): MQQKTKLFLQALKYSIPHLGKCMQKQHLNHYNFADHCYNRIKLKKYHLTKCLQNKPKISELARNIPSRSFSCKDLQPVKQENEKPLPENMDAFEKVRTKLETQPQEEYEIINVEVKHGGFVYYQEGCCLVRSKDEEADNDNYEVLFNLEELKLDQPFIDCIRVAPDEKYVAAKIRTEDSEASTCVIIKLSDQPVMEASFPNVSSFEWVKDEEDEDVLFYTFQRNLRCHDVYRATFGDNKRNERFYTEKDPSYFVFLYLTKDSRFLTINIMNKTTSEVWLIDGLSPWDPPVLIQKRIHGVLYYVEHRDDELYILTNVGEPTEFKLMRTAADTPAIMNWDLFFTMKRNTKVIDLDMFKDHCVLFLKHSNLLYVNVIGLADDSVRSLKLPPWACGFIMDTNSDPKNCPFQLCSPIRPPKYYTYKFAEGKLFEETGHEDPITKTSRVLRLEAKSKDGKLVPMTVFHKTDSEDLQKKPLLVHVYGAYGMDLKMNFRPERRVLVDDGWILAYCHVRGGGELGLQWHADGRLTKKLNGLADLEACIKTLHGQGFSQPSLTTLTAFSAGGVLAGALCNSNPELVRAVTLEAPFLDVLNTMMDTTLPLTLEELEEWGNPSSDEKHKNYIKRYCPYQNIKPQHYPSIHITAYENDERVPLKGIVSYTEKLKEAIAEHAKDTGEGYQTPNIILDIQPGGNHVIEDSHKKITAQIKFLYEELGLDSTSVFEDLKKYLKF
ALR inh – blocks human ALR sulfhydryl oxidase activity; P55789; purified ALR, DTT oxidation, H2O2 HRP-luminol luminescence; inhibition, % (test concentration not listed); hit rate 3.8% among 290,000;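 active = mean replicate inhibition above about 79%, with every replicate also reaching it, limit read from the data; inconclusive = only one of the two criteria met; inactive = mean below limit and not every replicate reaching it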
AI-2 QS modul – Vibrio harveyi AI-2 quorum sensing modulation | Vibrio harveyi JMH597 AI-2 luminescence/OD600 ratio, 9 h; hits give low values; strain lacks LuxN and CqsS sensors; 0 = neutral-control median | activity change, % at 7.5 µM | hit rate 0.4% among 300,000 | AID 2094; in the data active = activity change below about -75%, passing the limit was not always enough; inconclusive = no clear call, values can overlap the other calls;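 also: luminescence divided by OD600 gain over 9 h not by final OD600 alone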
JMH597 growth – retest: blocks Vibrio harveyi JMH597 growth; growth inhibition, % at 7.5 µM; OD600 absorbance, 9 h; lacks LuxN and CqsS sensors; hit rate 1% among 750; shares compounds with AI-2 QS modul;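 active = every replicate shows growth inhibition above 50%; inconclusive = at least half, but not all, replicates pass that cutoff; inactive = fewer than half of replicates pass it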
BB721 const-QS lum – retest counter-screen: BB721 constitutive quorum sensing luminescence decrease; shares compounds with AI-2 QS modul; Vibrio harveyi BB721 luminescence, 9 h; inhibition, % at 7.5 µM; hit rate 95% among 750;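 active = inhibition above about 80% in every replicate, not just on average, limit read from the data; inconclusive = at least half of replicates past the limit, but not all; inactive = fewer than half of replicates past the limit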
BB721 growth – retest Vibrio harveyi BB721 growth inhibition; hit rate 3% among 750; OD600 absorbance, 9 h; shares compounds with AI-2 QS modul; growth inhibition, % at 7.5 µM;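 active = every replicate shows growth inhibition above 50%; inconclusive = at least half but not all replicates above 50% inhibition; inactive = under half of replicates above 50% inhibition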
AI-2 QS JMH597 – Vibrio harveyi AI-2 signaling luminescence modulation – JMH597 strain, confirmation | shares compounds with AI-2 QS modul | Vibrio harveyi JMH597 AI-2 quorum sensing luminescence, 9 h; luxN and CqsS knockout, AI-2 only | inhibition, % at 7.5 µM | hit rate 97% among 750;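 active = every replicate shows more than 75% inhibition of signal versus neutral control wells; inconclusive = half to three quarters of replicates exceed 75% inhibition; inactive = fewer than half of replicates exceed 75% inhibition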
* hit, by the source's call; i = inactive; ? = inconclusive; nt = no result shown.

SMILES	CHT inh	CHT PAM	PREPL inh	ALR inh	AI-2 QS modul	JMH597 growth	BB721 const-QS lum	BB721 growth	AI-2 QS JMH597
COc1ccc(CNC(=O)Nc2ccccc2)cc1	i	i	-5.7	0.7	-88.5*	4.9	95.0*	22.2	95.6*
O=S(=O)(c1ccccc1)c1ccc(NCc2ccco2)cc1	i	i	-1.1	-1.5	-93.8*	6.8	51.9	-38.0	97.6*
CC(=O)c1ccc(NCCC(=O)c2ccccc2)cc1	i	i	14.8	0.2	-82.5*	17.7	92.9*	9.2	95.5*
COc1ccc(N/C(N)=N/c2nc(CSc3nnc(C)s3)cc(=O)[nH]2)cc1	i	i	-6.7	-2.3	15.0	nt	nt	nt	nt
Cc1ccc(Oc2ccc(NC(=O)c3ccco3)cc2)cc1	i	i	3.6	-7.8	-97.3*	42.7	99.7*	?	99.8*
O=[N+]([O-])c1ccc(S(=O)(=O)Nc2ccc(S(=O)(=O)N3CCCC3)cc2)cc1	i	i	3.7	-6.4	17.2	nt	nt	nt	nt
O=C(Cn1c(=O)sc2ccccc21)Nc1ccc(S(=O)(=O)N2CCCCC2)cc1	i	i	4.3	nt	-89.8*	44.0	96.3*	28.4	98.6*
Nc1c(S(=O)(=O)c2ccccc2)nnn1-c1ccccc1	i	i	3.0	-0.4	-97.2*	11.5	99.5*	-40.5	99.6*
Cc1occc1C(=O)N1CCN(S(=O)(=O)c2ccccc2)CC1	i	i	18.6	3.2	21.9	nt	nt	nt	nt
CCOC(=O)C(C)Sc1nc2c(c(=O)[nH]c(=O)n2C)n1CCc1ccccc1 (centres undefined)	i	i	2.3	-3.2	10.3	nt	nt	nt	nt
Cc1ccc(NC(=O)CN2C(=O)NC(C)(c3ccc(Cl)cc3)C2=O)cc1 (centres undefined)	i	i	-17.0	-0.3	-88.2*	0.3	88.8*	8.7	93.7*
CC(C)c1ccc(NC(=O)CNS(=O)(=O)c2ccc(F)cc2)cc1	i	i	-17.0	nt	-77.4*	10.1	89.1*	6.4	93.3*
CCC(=O)N(Cc1cc(=O)[nH]c2ccccc12)c1ccccc1	i	i	-4.3	-15.2	-1.4	nt	nt	nt	nt
CCOC(=O)c1cccc(NC(=O)C(C)N2C(=O)c3ccccc3C2=O)c1 (centres undefined)	i	i	9.0	-0.2	-94.6*	10.8	98.8*	-0.6	99.3*
Cc1ccc(S(=O)(=O)Nc2ccc(Nc3ccccc3)cc2)cc1	i	i	-16.4	99.0*	-97.3*	66.5	99.5*	27.2	99.6*
NC(=O)c1cccc(N=Cc2cc(Cl)cc(Cl)c2O)c1	nt	nt	nt	nt	10.9	nt	nt	nt	nt
CN(C)S(=O)(=O)c1ccc(NC(=O)CN2C(=O)NC3(CCCC3)C2=O)cc1	i	i	-3.3	nt	-78.9*	8.8	?	12.2	82.1*
COC(=O)c1cc(OC)c(OC)cc1NC(=O)c1ccc(Br)o1	i	i	2.8	-18.9	?	-18.5	-2.3	-19.3	1.5
O=C(CCCn1nnc(-c2cccnc2)n1)c1ccc(F)cc1	i	i	2.8	-3.5	-80.2*	0.4	91.7*	-10.7	94.7*
O=C(/C=C/c1ccc(Br)o1)NCc1ccccc1	i	i	-0.4	4.8	-90.4*	12.8	96.7*	19.1	97.2*
COc1ccc(NC(=O)CN(c2ccc(OC)c(Cl)c2)S(=O)(=O)c2ccccc2)cc1	i	i	-14.1	-3.2	?	16.6	-5.6	18.5	-3.2
CCCn1c(SCC(=O)Nc2cc(S(=O)(=O)N3CCOCC3)ccc2OC)n[nH]c1=O	i	i	-6.3	-9.0	9.0	nt	nt	nt	nt
O=S(=O)([O-])C(c1ccccc1)[n+]1ccccc1 (centres undefined)	i	i	-12.6	1.3	16.5	nt	nt	nt	nt
NC(=O)CN(c1ccc([N+](=O)[O-])cc1)S(=O)(=O)c1ccccc1	i	i	0.2	nt	3.2	nt	nt	nt	nt
COCCSc1nnc(NC(=O)COc2ccc3c(c2)OCO3)s1	i	i	4.1	-6.7	nt	nt	nt	nt	nt
SMILES	CHT inh	CHT PAM	PREPL inh	ALR inh	AI-2 QS modul	JMH597 growth	BB721 const-QS lum	BB721 growth	AI-2 QS JMH597
Oc1ccc(C[C@@H]2CNC(=S)N2CCCCC2CCCCC2)cc1	i	i	9.4	10.9	-92.4*	1.3	92.5*	-20.3	95.9*
COc1ccc(CNC(=O)Nc2cccc(C)c2)cc1	i	i	4.5	1.7	-91.9*	11.1	97.2*	27.8	97.5*
CC(=O)C1=C(O)C(=O)N(Cc2ccccc2)C1c1ccc(F)cc1 (centres undefined)	i	i	-3.8	-4.1	24.9	nt	nt	nt	nt
CCc1cccc(OCC(=O)Nc2ccc(S(=O)(=O)N3CCCC3)cc2)c1	i	i	-1.5	-3.8	-89.7*	42.7	96.7*	?	98.4*
CC(C)(C)c1ccc(OCC(=O)NN2Cc3ccccc3C2=N)cc1	i	i	10.6	1.1	-88.5*	11.7	?	-7.6	87.6*
COc1cccc(CN(C(=O)c2ccccc2Br)C2CCS(=O)(=O)C2)c1 (centres undefined)	i	i	12.4	-0.9	-3.2	nt	nt	nt	nt
Cc1ccccc1-c1nnc(SCc2ccc(F)cc2)o1	i	i	-8.5	-19.5	-92.0*	24.0	96.8*	69.3	97.3*
c1ccc(OCc2nc(-c3ccncc3)no2)cc1	i	i	-3.6	nt	-49.3	nt	nt	nt	nt
COc1ccc(NC(=O)N(C)C[C@H]2Oc3ccc(NS(=O)(=O)c4c(C)noc4C)cc3C(=O)N([C@H](C)CO)C[C@@H]2C)cc1	nt	nt	11.8	0.3	nt	nt	nt	nt	nt
CCN(CC)S(=O)(=O)c1ccc(NC(=O)Cn2c(=O)sc3ccccc32)cc1	i	i	7.0	nt	-82.3*	17.4	90.8*	17.5	94.3*
Cn1c(N)c(S(=O)(=O)N2CCN(c3ccccc3Cl)CC2)c(=O)n(C)c1=O	i	i	1.3	-19.2	17.2	nt	nt	nt	nt
O=C(Cc1ccccc1)NNC(=O)Cc1ccccc1	i	i	-3.0	-12.4	16.7	nt	nt	nt	nt
Cc1ccc(Cc2cnc(NC(=O)c3ccco3)s2)cc1	i	i	-12.1	13.7	-86.1*	26.9	97.1*	?	98.3*
COc1ccc(NC(=O)CN2C(=O)NC(c3ccccc3)(c3ccccc3)C2=O)cc1	i	i	21.4	0.9	-93.9*	1.7	92.4*	14.4	96.5*
Cc1ccc(SCC(=O)NNC(=O)c2ccccc2)c(C)c1	i	i	6.3	0.0	19.7	nt	nt	nt	nt
Cc1nc2ccccc2c(=O)n1CCc1ccccc1	i	i	9.3	-20.1	-0.9	nt	nt	nt	nt
O=S(=O)(Nc1nc2ccccc2nc1NCc1ccco1)c1ccccc1	i	i	4.4	nt	24.6	nt	nt	nt	nt
COc1ccc(OCC(=O)Nc2ccc(N3CCN(C(=O)c4ccccc4C)CC3)cc2)cc1	i	i	33.2	-21.1	23.5	nt	nt	nt	nt
Cc1cc(C)c(NC(=O)c2cccc(NC(=O)c3ccco3)c2)c(C)c1	i	i	-0.2	-10.0	9.4	nt	nt	nt	nt
